Experimental data: PubChem BioAssay AID493056 (National Center for Advancing Translational Sciences (NCATS), 2011)
“And” between values parts separate entries of the source, which are not always exact repeats. Identical values can stand only once. About 2,400 (0.67%) of roughly 360,000 compounds were called active. No stated cut-off is given here; in the data, active means enhancement above about 30%; inactive means the rest. This excerpt belongs to a sample that is enriched for actives. The source holds several records for some structures; these can differ, active in one and inactive in another.

Target: Thyrotropin-releasing hormone receptor (Homo sapiens) (UniProt P34981)
Assay: qHTS for Small Molecule Agonists and Allosteric Enhancers of Human TRH Receptor: Primary Screen for Enhancers; further: 0% is about no effect
Conditions: TRHR cells, fluo-8 calcium fluorescence, EC20 TRH enhancement; at 2 µM; stronger effect = higher value
How it was run: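 Enhancer read-out: after compound pinning and an initial kinetic agonist-mode read, an EC20 of TRH (10 nM final) was injected and fluo-8 calcium signal (Ex 480/Em 530) followed at 1 s/cycle for 100 cycles in TRHR-expressing cells.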

Thyrotropin-releasing hormone receptor (Homo sapiens), sequence (P34981 whole entry, looked up): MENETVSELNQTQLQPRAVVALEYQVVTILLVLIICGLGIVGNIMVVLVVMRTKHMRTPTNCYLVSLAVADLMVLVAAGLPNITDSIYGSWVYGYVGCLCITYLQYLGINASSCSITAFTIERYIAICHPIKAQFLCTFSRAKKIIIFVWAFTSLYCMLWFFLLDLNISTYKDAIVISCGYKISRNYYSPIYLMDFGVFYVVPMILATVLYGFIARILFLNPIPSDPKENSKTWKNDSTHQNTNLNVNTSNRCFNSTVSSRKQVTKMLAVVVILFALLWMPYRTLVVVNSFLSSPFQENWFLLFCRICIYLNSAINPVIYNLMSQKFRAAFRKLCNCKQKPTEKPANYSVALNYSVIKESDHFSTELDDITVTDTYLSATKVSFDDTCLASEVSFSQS

enhancement, -6.86% (inactive) and 34.2% (active):
O=C(Cn1c[n+](CC(=O)c2ccc([N+](=O)[O-])cc2)cn1)c1ccc([N+](=O)[O-])cc1

enhancement, inactive:
Cc1ccc(C)c(N2CCN(S(=O)(=O)c3ccc4c(c3)C(C(C)C)C(=O)N4)CC2)c1 (centres undefined) -4.92%, O=C(Nc1ccc(-c2nc3cc(NC(=O)c4ccccc4Cl)ccc3o2)cc1)c1ccccc1Cl -6.24%, Cc1ccc2oc(C(=O)Nc3ccc(S(=O)(=O)N4CCCCCC4)cc3)cc(=O)c2c1 0.734%, Cc1ccc(C)c(N2CCN(CCCNC(=O)Nc3ccc(Cl)cc3)CC2)c1 2.7%, CCCCn1c(N)c(N(CCOC)C(=O)c2cccc(S(=O)(=O)N(C)c3ccccc3)c2)c(=O)[nH]c1=O -3.31%, CCOC(=O)C1CCN(c2csc3ccc(C)cc3c2=O)CC1 -6.67%, CC(C)(C)CN1CCNC(=O)C1CC(=O)NC1Cc2ccccc2C1 (centres undefined) -4.71%, O=C(c1ccc2ccccc2n1)N1CCN(c2ccccc2Cl)CC1 2.59%, Cc1cc(N)n2nc(-c3ccc(C(C)(C)C)cc3)cc2n1 1.1%, CCOc1cc2[nH]c(=O)n(Cc3ccc(C(=O)NCCN(CC)CC)cc3)c(=O)c2cc1OCC 6.62%, O=C(NCc1ccc2c(c1)OCO2)C12CC3CC(CC(C3)C1)C2 -3.78%, COc1ccc(NC(=O)CC2COc3ccccc3O2)c(OC)c1 (centres undefined) -4.66%, O=C(COC(=O)c1ccc(O)cc1O)NNC(=O)c1cccs1 6.82%, O=C(CC(n1cncn1)C(Cl)(Cl)Cl)c1ccc([N+](=O)[O-])cc1 (centres undefined) 0.518%, Cc1ccc(C)c(OCC(=O)Nc2sc3c(c2C#N)CCCC3)c1C 0.637%, COc1ccc(OC)c(NC(=O)CN(Cc2ccc(Cl)cc2)S(C)(=O)=O)c1 -0.638%, Cc1ccc(NC2=C(c3ccc(C(F)(F)F)cc3)C(=O)c3ccccc32)cc1F -15.7%, C#CC(C)(CC)NC(=O)Cn1nnc(-c2ccc(OCc3c(F)cccc3Cl)cc2)n1 (centres undefined) 1.56%, COc1cc(CNCCSc2nnnn2C)ccc1OCc1ccc(Cl)cc1Cl 1.67%, COc1ccc(CN2CCN(C(=O)CCC(=O)Nc3nnc(C(C)C)s3)CC2)cc1F -5.21%, Cc1ccc(-c2nc(SCc3ccc(Br)cc3)n3[nH]c(=O)cc3n2)cc1 -0.363%, O=C(C1CCN(C2CCN(Cc3ccc4cc(F)ccc4n3)CC2)CC1)N1CCCC1 -6.35%, O=S(=O)(c1ccccc1)c1nc(-c2ccc(Cl)cc2Cl)oc1N1CCCCC1 2.85%, Cc1cccc(-c2nnc(SCC(=O)N3CCCc4ccccc43)o2)c1 -6.5%, CCCCCn1c(CCNC(=O)c2ccc(F)cc2)nc2ccccc21 -6.28%, Cc1ccccc1CSc1nc2c([nH]c3ccccc32)c(=O)n1C -2.07%, Cc1ccc(SCC(=O)Nc2ccc3oc(-c4ccccc4F)nc3c2)cc1 -1.22%, O=C(CSc1nnc(-c2ccccc2F)o1)Nc1cccc(C(F)(F)F)c1 8.13%, Cc1cc(NS(=O)(=O)c2ccc(NC(=O)c3ccccc3C)cc2)nc(C)n1 10.7%, Cc1ccc(Nc2c(-c3ccc(N(C)C)cc3)nc3nc[nH]n23)cc1 1.88%, O=C(NCc1nnc(C(=O)Nc2ccc(C(F)(F)F)cc2Cl)o1)c1ccccc1 0.059%, O=C(CNC(=O)c1ccccc1)OC(C(=O)Nc1cc([N+](=O)[O-])ccc1F)c1ccccc1 (centres undefined) -0.946%, CCOCCCNC(=O)c1c(NC(=O)c2nc(SC)ncc2Cl)sc2c1CCCC2 6.4%, CCOC(=O)c1c(NC(=O)Cc2coc3ccc(CC)cc23)sc2c1CCC2 -3.01%, CCOC(=O)CSc1nc(N2CCOCC2)c2c(c1C#N)CC(C(C)C)OC2 (centres undefined) -9.38%, CCOc1ccc(C(=O)c2cn(Cc3ccccc3OC)c3ccc(F)cc3c2=O)cc1 -0.366%, O=C(Nc1nnc(-c2ccc(Cl)cc2)o1)c1ccccc1Br 1.12%, COc1ccc(S(=O)(=O)N/N=C\c2ccc(OC)c(COc3ccc(C)cc3[N+](=O)[O-])c2)cc1 -2.77%, CCOC(=O)C1CCC(CN(Cc2ccc(OC)cc2)S(=O)(=O)c2ccc(F)c(C(=O)Nc3cc(C)ccc3C)c2)CC1 (centres undefined) -3.18%, CCc1ccc(NC(=O)c2cc(S(=O)(=O)NC3CCCCCC3)ccc2F)cc1 3.53%, Cc1nc(N=C(N)N)nc2c(C)cccc12 10.2%, COc1ccc(-c2nc(CN3CCC(C(=O)NCc4ccccc4)CC3)c(C)o2)cc1OC 3.63%, Cc1ccc2oc3c(c(=O)c2c1)C(c1ccc([N+](=O)[O-])cc1)N(CCCN1CCOCC1)C3=O (centres undefined) -0.734%, COc1ccc2c(CNCCc3ccccc3C)c(C(=O)O)n(Cc3ccccc3C)c2c1 -16.3%, COc1ccccc1Nc1nc(N)nc(N)c1S(=O)(=O)c1ccccc1 2.56%, COc1ccc(-c2noc(CCC(=O)N(C)c3ccccc3C)n2)cc1 6.52%, N#Cc1nc(Nc2cc(F)cc(Cl)c2)nc(NC2CCCC2)n1 -2.09%, Cc1ccc(CN2CCc3nc(N4CCN(C)CC4)ncc3C2)cc1 -1.43%

enhancement, active:
O=C(C1Cc2ccccc2CN1C(=O)c1ccco1)N1CCN(c2ccccc2)CC1 (centres undefined) 36%, CC1COc2ccccc2N1C(=O)c1cccnc1Cl (centres undefined) 30.7%, CCCn1c2ccccc2c2cnn(CC(=O)N(C)c3ccccc3CC)c(=O)c21 33.2%, CC(NC(=O)c1ccc(N2CCNCC2)c([N+](=O)[O-])c1)C12CC3CC(CC(C3)C1)C2 (centres undefined) 31.1%, CC1(C)Cc2c(C#N)c(SCc3nc4ccccc4[nH]3)nc(N3CCOCC3)c2CO1 34.4%, CC1=C(C)CC(C(=O)NC(C)CCc2ccccc2)C(C(=O)O)C1 (centres undefined) 46.8%, Cc1ccc(C)c(CN2C(=O)c3ccccc3S(=O)c3ccc(C(=O)N4CCOCC4)cc32)c1 (centres undefined) 30.5%, O=C(NCc1ccncc1)C1CCCN(S(=O)(=O)c2ccc(Br)cc2)C1 (centres undefined) 30.7%, COc1ccc(/C=C/CN2CCCC(C(=O)c3cc(F)ccc3F)C2)cc1 (centres undefined) 31.8%, COc1cc(C2C3=C(CCCC3=O)OC3=C2C(=O)CCC3)ccc1OCC(=O)Nc1ccccc1 78.2%
